Measurements as given in PubChem BioAssay AID1422 (Emory University Molecular Libraries Screening Center, 2008).
Several values for one entry are separate records, joined by “and”; a condition that tells them apart may be missing. Equal values may be shown once. About 1,300 (0.5%) of roughly 260,000 compounds were called active.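 How the source made its calls: active means percent inhibition above 40 after rounding to a whole number; inactive means the rest.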 Only a selection was taken, and actives are over-represented in it overall. The source holds several records for some structures; these can differ, active in one and inactive in another.

The compounds below were run against Prostaglandin E2 receptor EP2 subtype (Homo sapiens) (UniProt P43116) (assay: human EP2 receptor antagonists, primary screen, TR-FRET cAMP, C6 glioma cells (AID 1422;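 further: rat C6 glioma host cells with rolipram phosphodiesterase inhibitor present; the protocol text gives 20 µM as final concentration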)). Details: C6 glioma cells expressing human EP2, cAMP TR-FRET; at 25 µM; stronger effect = higher value; cells stimulated with saturating PGE2.
Sequence of Prostaglandin E2 receptor EP2 subtype (Homo sapiens) (P43116 whole entry, looked up): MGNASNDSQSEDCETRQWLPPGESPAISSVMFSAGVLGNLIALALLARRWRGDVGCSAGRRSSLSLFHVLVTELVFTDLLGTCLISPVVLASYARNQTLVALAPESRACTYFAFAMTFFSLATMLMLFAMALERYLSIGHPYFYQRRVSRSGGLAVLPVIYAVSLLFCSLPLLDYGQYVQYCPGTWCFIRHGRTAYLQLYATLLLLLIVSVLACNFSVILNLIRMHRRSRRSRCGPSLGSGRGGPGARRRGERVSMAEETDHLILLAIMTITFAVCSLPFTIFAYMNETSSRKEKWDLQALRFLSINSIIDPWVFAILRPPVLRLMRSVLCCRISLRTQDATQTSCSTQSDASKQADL

SMILES	inhibition
CCOc1ccc(OCC)c(NC(=O)CSc2nc3cc4c(cc3cc2C)OCO4)c1	15.2% (inactive)
COc1ccccc1C1(NC(=O)c2snnc2C)CCCC1	10.4% (inactive)
O=C(Nc1ccccc1Cl)/C(Cl)=C(\Cl)S(=O)c1ccccc1 (stereo unspecified)	57.5% (active)
O=c1[nH]c2cc3c(cc2cc1CN(Cc1cccnc1)S(=O)(=O)c1ccc(Cl)cc1)OCCO3	19.4% (inactive)
CN(C)c1ncc(CN2CCC(O)(c3ccccc3F)CC2)cn1	5.6% (inactive)
Cc1cc(C)cc(NC(=O)CSc2nc3c(c(=O)n(C)c(=O)n3C)n2C(C)C)c1	5.34% (inactive)
COc1ccccc1CSc1nc2ccccc2[nH]1	-5.57% (inactive)
N#CSc1ccc(N2CCCCC2)cc1	6.1% (inactive)
Cc1ccc(C2C3=C(Nc4[nH]n(-c5ccccc5)c(=O)c42)c2ccccc2C3=O)cc1 (stereo unspecified)	10.2% (inactive)
Cc1cc2cc3c(cc2n2c(SCC(=O)Nc4ccc(Cl)cc4)nnc12)OCCO3	19.1% (inactive)
O=C(COC(=O)c1cccs1)Nc1ccccc1Cl	5.7% (inactive)
COc1ccc2[nH]c(=O)c(CN(Cc3cccnc3)S(=O)(=O)c3ccccc3F)cc2c1	45.8% (active)
COc1ccccc1NC(=O)C1=C(C)NC2=C(C(=O)CCC2)C1c1ccc(C)o1 (stereo unspecified)	2.07% (inactive)
CC(=O)Nc1ccc(S(=O)(=O)Nc2nc(-c3ccc(C(C)(C)C)cc3)cs2)cc1	4.4% (inactive)
CCOc1ccc2nc(SCC(=O)Nc3ccc(OC)cc3)sc2c1	6.3% (inactive)
CCn1c(=O)n(CC)c2cc(CN(Cc3ccc(C)s3)CC(C)O)ccc21 (stereo unspecified)	1.95% (inactive)
Cc1ccc(CN(Cc2cc3c(C)cc(C)cc3[nH]c2=O)C(=O)NC2CCCCC2)cc1	8.55% (inactive)
CCN1/C(=C\c2ccc3ccccc3[n+]2CC)Sc2cc(C)ccc21	88.5% (active)
Cc1ccc(N2CCCC2=O)cc1S(=O)(=O)NC1CCCNC1=O (stereo unspecified)	5.07% (inactive)

SMILES	inhibition
O=C(Nc1ccc2oc(-c3cccnc3)nc2c1)c1cccc2ccccc12	10.6% (inactive)
COc1ccc(CNc2sc3c(c2C(=O)Nc2ccccc2OC)CCC3)cc1	8.59% (inactive)
C(=N/N1CCN(c2ccccc2)CC1)/c1cccs1	6.51% (inactive)
COc1ccc(C2(NC(=O)c3noc(C)c3Cn3cccn3)CCCCC2)cc1	7.45% (inactive)
COc1cccc(/C=N/Nc2ncc(C(F)(F)F)cc2Cl)c1O	4.36% (inactive)
O=S(=O)(O)c1ccc(O)c2ncccc12.O=S(=O)(O)c1ccc(O)c2ncccc12.[Zn]	45.1% (active)
Cc1ccc(C(=O)C2=C(O)C(=O)N(Cc3ccccc3)C2c2ccncc2)o1 (stereo unspecified)	17.6% (inactive)
C/C(=N/Nc1nc(-c2ccccc2)c(CC(=O)O)s1)c1ccccc1	11.6% (inactive)
N#CCN1CCN(c2ncnc3sc4c(c23)CCCC4)CC1	12.8% (inactive)
CC(C)(C)NCC[C@@H](O)c1cc(C(F)(F)F)nc2c(C(F)(F)F)cccc12	48.9% (active)
Cc1ccc(C)c(N2C(=O)c3cccc4c(N(C)C)ccc(c34)C2=O)c1	8.88% (inactive)
CCOC(=O)CNC(=O)CSc1nnnn1-c1cc(C)ccc1C	-1.57% (inactive)
COC(=O)c1c(NC(=O)c2cccc(C)c2)sc(C(=O)Nc2cccc(OC)c2)c1C	7.04% (inactive)
COc1cccc(/C=N/Nc2cc(C)nc(-c3ccccc3O)n2)c1O	39.9% (active)
Cc1nc(NC(=O)CSc2nnc3c(C)cc4cc5c(cc4n23)OCCO5)sc1C	40.1% (active)
COc1ccc(C2(NC(=O)c3ccc(N4CCCCS4(=O)=O)cc3)CCCC2)cc1	6.96% (inactive)
CCN1/C(=C/c2ccc3ccc(C)cc3[n+]2CC)Sc2ccccc21	49.2% (active)
O=C(/C=C/c1ccc(Cl)c([N+](=O)[O-])c1)c1cccnc1	43.7% (active)
COc1ccc(C(c2nnnn2CC2CCCO2)N2CCN(C3CCCCC3)CC2)cc1 (stereo unspecified)	1.12% (inactive)

SMILES	inhibition
NC(N)=N/N=C/c1ccc(Cl)c([N+](=O)[O-])c1	5.88% (inactive)
Cc1ccc2c(c1)C1CN(C)CCC1N2C(=S)Nc1ccc(OC(F)F)cc1 (stereo unspecified)	112% (active)
O=C(CN1C(=O)[C@@H]2CCCN2C(=O)c2ccccc21)Nc1ccc2c(c1)OCCO2	6.18% (inactive)
O=c1c2ccc(Br)c3cccc(c32)c2nc3ccccc3n12	6.4% (inactive)
CC(C)(C)C1=NN(CC(=O)NCCc2ccco2)C(=O)c2cc3ccccc3n2C1	11.5% (inactive)
CS(=O)(=O)c1ccc(Cl)c(NC(=O)Nc2ccccc2)c1	6.72% (inactive)
Cc1ccc(N(CC(=O)N2CCC(C(N)=O)CC2)S(C)(=O)=O)cc1C	15.2% (inactive)
COc1ccc(-c2cc(C(F)(F)F)nc(SCCC(=O)N3CCCCC3C)n2)cc1 (stereo unspecified)	12.1% (inactive)
COc1cc(/C=N/Nc2nc3ccccc3s2)ccc1O	16.7% (inactive)
Nc1nc(SCc2ccc([N+](=O)[O-])cc2)c2ncn(C3OC(CO)C(O)C3O)c2n1 (stereo unspecified)	9.89% (inactive)
Cc1ccc(C)c2nc(SCC(=O)Nc3ccccc3-c3ccccc3)c(C#N)cc12	13.9% (inactive)
CCOc1ccccc1NC(=O)CSc1nnnn1-c1ccc(F)cc1	10.9% (inactive)
C/C(Cl)=C\CSc1nc(N2CCOCC2)c2c(c1C#N)CC(C)(C)OC2	9.2% (inactive)
COCC(=O)Nc1cc(C)on1	7.17% (inactive)
CC(=O)Nc1ccc(-c2csc(NC=C3C(=O)OC(C)(C)OC3=O)n2)cc1	2.63% (inactive)
Oc1c(Cl)cc(Cl)c(Cl)c1Cc1c(O)c(Cl)cc(Cl)c1Cl	113% (active) and 18.5% (inactive)
O=C(NCc1ccccc1)C(=O)c1c[nH]c2ccccc12	12.1% (inactive)
CCCN1/C(=C/c2ccc3ccccc3[n+]2CC)Sc2cc(NC(C)=O)ccc21	13.2% (inactive)
